The results in this text go back to PubChem BioAssay.

Structures are written as SMILES. Inconclusive results are not listed. The source made the active and inactive calls.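 Rule for the calls, unless noted: active = efflux inhibition above 0.42, the validation set average plus 4 SD; inconclusive = no clear call, values can overlap the other calls; inactive = the rest.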

Assay [1] is described as follows: rapamycin-like changes in RPL19A-GFP expression – cell-based, S. cerevisiae, multiplex flow cytometry, primary screen (AID 1862; in the data active = percent of DMSO control GFP below about 86%;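 note: lower values mimic rapamycin by blocking the RPL19A rise seen in DMSO cells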). As to conditions: S. cerevisiae RPL19A-GFP strain, flow cytometry fluorescence, 3 h; at 10 µM; stronger effect = lower value.
Assay [2] can be described thus: TOR pathway GLN3 branch reporter MEP2-GFP changes – S. cerevisiae, multiplex flow cytometry, primary screen (AID 1867;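 active = GFP response, as percent of the DMSO control, above the screen-wide mean plus 3 SD, about 139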;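 note: median GFP channel fluorescence of barcode-gated MEP2-GFP cells measured by flow cytometry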). Particulars: S. cerevisiae MEP2-GFP strain, 3 h, at 10 µM, stronger effect = higher value, 100% means same as DMSO wells.
The nature of assay [3]: TOR pathway RTG branch CIT2 reporter changes – S. cerevisiae, GFP fusion, multiplex flow cytometry, primary screen (AID 1870;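 active = percent response above a set limit, the screen-wide mean plus 3 SD, cut at about 130% in these data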;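 note: barcoded CIT2-GFP strain pooled with four other GFP strains with rapamycin as positive control; median GFP fluorescence per well over plate mean of DMSO wells so 100% = DMSO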). Particulars: S. cerevisiae CIT2-GFP expression, 3 h, at 10 µM, stronger effect = higher value. (In general: Flow cytometry measures light scatter and fluorescence of single cells or particles in a stream.)
Assay [4] can be described thus: TOR pathway LAP4-GFP level changes – S. cerevisiae, multiplex flow cytometry, primary screen (AID 1873;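 active = GFP signal, as percent of the solvent control, above the screen mean plus 3 SD, about 149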). As to conditions: S. cerevisiae LAP4-GFP expression, 3 h, at 10 µM, stronger effect = higher value.
The nature of assay [5]: reduced mouse 2C T cell binding to pMHC/ICAM-1 vesicles – MLPCN validation set, flow cytometry, LFA-1/ICAM-1 modulator project, pilot screen (AID 2523;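 active = response below a set limit, under 55% cells CD8-positive and vesicle-bound, and CD8 cells' 90th-percentile brightness under 279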;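 for vesicle binding response: mean PE anti-B7-1 fluorescence of CD8+ cells relative to row control; 100% = QL9-loaded vesicles with DMSO vehicle in the same plate row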). As to conditions: 2C mouse CD8+ T cells, at 7 µM, stronger effect = lower value; double positive events: measured here: CD8+/vesicle+ event percentage.
The target of assay [6] is Integrin beta-1 (Homo sapiens) + Integrin alpha-4 (Homo sapiens) (UniProt P13612+P05556). As to the kind of experiment: alpha4beta1 integrin LIBS antibody binding reduction – U937 cells, HUTS-21 mAb, flow cytometry, validation set, VLA-4 allosteric modulator project, pilot screen (AID 2674;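 active = inhibition above 50%, about 3 SD of the validation set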;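 note: antibody binding induced by the VLA-4 ligand LDV present at three times its Kd; 0% = LDV ligand with antibody and no compound and 100% = antibody without LDV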). Particulars: HUTS-21 LIBS mAb binding, at 6.7 µM, stronger effect = higher value, binding induced by LDV ligand.
Integrin beta-1 (Homo sapiens) + Integrin alpha-4 (Homo sapiens), sequence (P05556 whole entry, looked up): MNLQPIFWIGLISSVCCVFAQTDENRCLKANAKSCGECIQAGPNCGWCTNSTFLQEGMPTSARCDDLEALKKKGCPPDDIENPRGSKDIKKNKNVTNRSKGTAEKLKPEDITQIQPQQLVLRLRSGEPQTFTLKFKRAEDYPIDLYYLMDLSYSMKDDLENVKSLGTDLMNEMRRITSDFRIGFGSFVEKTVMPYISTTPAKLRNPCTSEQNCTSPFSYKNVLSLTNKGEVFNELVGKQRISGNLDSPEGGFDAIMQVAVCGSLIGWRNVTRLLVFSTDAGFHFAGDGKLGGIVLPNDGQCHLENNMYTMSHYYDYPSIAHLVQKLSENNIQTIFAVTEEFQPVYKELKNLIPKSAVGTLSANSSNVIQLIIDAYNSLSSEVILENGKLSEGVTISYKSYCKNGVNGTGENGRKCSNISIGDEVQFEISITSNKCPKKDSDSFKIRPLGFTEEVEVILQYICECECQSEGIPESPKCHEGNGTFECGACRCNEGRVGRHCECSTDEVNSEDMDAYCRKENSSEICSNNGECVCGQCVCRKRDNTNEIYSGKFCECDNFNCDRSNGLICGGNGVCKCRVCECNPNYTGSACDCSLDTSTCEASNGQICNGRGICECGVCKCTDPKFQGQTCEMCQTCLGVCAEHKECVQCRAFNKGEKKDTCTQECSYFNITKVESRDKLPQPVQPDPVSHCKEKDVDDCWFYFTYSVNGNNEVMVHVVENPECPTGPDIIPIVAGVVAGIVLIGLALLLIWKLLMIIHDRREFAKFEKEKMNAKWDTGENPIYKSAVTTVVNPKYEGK
Integrin beta-1 (Homo sapiens) + Integrin alpha-4 (Homo sapiens), sequence (P13612 whole entry, looked up): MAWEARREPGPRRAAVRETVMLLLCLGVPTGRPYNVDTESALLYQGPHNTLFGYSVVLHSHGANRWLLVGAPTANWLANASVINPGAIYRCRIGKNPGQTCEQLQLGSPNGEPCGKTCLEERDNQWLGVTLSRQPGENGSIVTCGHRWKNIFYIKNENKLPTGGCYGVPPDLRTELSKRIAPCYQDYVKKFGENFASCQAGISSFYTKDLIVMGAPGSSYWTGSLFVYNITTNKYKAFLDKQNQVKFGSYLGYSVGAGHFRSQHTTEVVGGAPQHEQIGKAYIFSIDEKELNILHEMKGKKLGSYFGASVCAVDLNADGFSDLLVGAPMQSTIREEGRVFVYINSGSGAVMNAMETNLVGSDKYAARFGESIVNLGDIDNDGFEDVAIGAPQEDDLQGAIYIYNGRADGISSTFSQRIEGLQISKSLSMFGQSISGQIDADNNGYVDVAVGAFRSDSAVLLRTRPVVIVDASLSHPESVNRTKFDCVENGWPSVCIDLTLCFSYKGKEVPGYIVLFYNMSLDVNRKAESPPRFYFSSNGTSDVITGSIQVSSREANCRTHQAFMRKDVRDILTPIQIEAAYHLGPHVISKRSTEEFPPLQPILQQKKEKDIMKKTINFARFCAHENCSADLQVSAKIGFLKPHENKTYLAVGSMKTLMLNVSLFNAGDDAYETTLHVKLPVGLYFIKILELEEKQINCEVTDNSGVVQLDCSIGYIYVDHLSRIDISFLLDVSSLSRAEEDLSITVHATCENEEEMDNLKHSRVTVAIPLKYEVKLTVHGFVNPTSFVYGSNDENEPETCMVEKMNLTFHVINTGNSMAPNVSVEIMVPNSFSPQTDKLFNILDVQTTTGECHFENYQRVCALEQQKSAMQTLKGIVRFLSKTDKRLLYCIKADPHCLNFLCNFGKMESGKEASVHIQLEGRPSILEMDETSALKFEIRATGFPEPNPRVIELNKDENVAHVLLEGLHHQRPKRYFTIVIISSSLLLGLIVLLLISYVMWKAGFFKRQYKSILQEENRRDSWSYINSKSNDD

A short description of assay [7]: calorie-restriction mimetic ROS inhibitors, yeast – validation compound set, pilot screen (AID 2706;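 active = superoxide response below 65% of plate, a cut near 3 SD across the whole screen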;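 note: yeast exposed to compound for one week at 30 degrees C before staining; 100% = mean of all compound wells on the same plate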). As to conditions: S. cerevisiae aging, superoxide DHE fluorescence; at 10 µM, stronger effect = lower value.
The target in assay [8] is Beta-adrenergic receptor kinase 1 (Homo sapiens) (UniProt P25098). As to the kind of experiment: GRK2 binders displacing RNA aptamer, biochemical, validation, human GRK2, bead flow cytometry (AID 488806;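 active = aptamer binding inhibition above 30%, about 3 SD of noise from non-fluorescent compounds; inactive = inhibition at or below 30%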). Particulars: bead-bound GRK2, FAM-aptamer displacement, at 10 µM, stronger effect = higher value.
Beta-adrenergic receptor kinase 1 (Homo sapiens), sequence (P25098 whole entry, looked up): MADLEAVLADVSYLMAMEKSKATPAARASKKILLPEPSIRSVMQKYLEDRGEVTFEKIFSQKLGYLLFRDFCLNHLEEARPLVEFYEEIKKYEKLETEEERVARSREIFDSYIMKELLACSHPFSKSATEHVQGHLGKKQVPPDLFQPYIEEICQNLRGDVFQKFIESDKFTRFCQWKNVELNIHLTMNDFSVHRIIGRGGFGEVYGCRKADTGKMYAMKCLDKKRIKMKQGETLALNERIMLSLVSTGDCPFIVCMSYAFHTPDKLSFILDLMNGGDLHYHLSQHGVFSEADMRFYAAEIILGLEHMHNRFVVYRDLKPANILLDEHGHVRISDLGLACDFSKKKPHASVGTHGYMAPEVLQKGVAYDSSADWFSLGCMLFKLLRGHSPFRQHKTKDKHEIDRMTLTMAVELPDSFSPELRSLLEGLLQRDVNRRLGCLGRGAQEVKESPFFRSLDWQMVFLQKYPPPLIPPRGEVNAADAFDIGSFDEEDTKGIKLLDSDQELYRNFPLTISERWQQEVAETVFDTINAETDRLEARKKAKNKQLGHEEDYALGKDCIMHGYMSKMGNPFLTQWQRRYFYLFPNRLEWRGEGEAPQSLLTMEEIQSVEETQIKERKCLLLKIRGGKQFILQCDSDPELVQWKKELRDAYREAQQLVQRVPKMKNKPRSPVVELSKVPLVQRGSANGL
Assay [9] has as its target Beta-2 adrenergic receptor (Homo sapiens) (UniProt P07550). As to the kind of experiment: agonist-induced loss of surface beta2AR – cell-based, FAP fluorogen, flow cytometry, validation set, pilot screen (AID 504459;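 active = percent response above 42, roughly 3 SD of non-fluorescent test compounds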;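 note: agonist-driven loss of surface beta2AR via internalization measured by FAP dye flow cytometry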). Particulars: Am2.2-beta2AR cells, at 10 µM, stronger effect = higher value.
The target in assay [10] is AP-2 complex subunit beta (Homo sapiens) (UniProt P63010). Put plainly: beta-arrestin/AP2 interaction blockers – biochemical, validation set, GST-AP2 beads, flow cytometry, pilot screen (AID 504541;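 active = inhibition above 54%, about 3 SD of non-fluorescent compounds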;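 note: AP2 carries R879A mutation and is captured from E. coli lysate; bead-bound FITC arrestin peptide fluorescence measuring arrestin peptide binding to AP2; 0% = DMSO wells and 100% = excess unlabeled arrestin peptide control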). As to conditions: FITC arrestin peptide, at 10 µM, stronger effect = higher value, AP2 beta2 appendage fragment, R879A mutant.
AP-2 complex subunit beta (Homo sapiens), sequence (P63010 whole entry, looked up, the tested form may be a part, one chain of several): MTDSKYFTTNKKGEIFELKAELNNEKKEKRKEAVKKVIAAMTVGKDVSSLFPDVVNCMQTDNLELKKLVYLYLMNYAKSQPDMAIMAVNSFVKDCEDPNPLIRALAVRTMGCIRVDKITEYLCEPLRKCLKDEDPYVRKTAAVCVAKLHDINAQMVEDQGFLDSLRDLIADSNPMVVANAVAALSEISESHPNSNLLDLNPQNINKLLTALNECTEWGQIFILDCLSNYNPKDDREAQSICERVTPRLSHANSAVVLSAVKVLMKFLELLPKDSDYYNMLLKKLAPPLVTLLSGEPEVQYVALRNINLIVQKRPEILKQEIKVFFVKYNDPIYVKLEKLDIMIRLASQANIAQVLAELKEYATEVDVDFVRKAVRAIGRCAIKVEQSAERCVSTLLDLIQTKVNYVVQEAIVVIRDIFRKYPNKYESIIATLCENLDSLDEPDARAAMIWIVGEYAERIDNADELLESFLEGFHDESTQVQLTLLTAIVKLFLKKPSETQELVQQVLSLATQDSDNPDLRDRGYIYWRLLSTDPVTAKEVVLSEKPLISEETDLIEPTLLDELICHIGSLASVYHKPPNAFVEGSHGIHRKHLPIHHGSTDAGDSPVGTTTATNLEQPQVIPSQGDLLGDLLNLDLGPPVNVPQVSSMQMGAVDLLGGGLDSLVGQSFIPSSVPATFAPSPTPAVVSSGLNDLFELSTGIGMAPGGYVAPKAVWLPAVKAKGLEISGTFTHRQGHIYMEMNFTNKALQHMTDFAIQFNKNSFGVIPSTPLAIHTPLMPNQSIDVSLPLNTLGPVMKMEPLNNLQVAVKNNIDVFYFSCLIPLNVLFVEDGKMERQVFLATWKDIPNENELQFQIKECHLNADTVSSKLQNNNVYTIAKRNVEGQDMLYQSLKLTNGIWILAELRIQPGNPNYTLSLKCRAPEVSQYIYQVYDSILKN
The nature of assay [11]: cytosolic pH regulators acting via V-ATPase – S. cerevisiae, pHLuorin, HTS validation (AID 504600; in the data active = response above about 15%;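 note: plate controls were DMSO for no effect and reference compound for full effect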). As to conditions: V-ATPase proton transport, at 10 µM, stronger effect = higher value.
The test system of assay [12] is anti-desmoglein-3 scFv antibody binding to human DSG3. Put plainly: blockers of pathogenic pemphigus antibody–desmoglein-3 binding – biochemical, validation compound set, bead-based, flow cytometry, pilot screen (AID 588368;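 active = binding below the plate cutoff, the plate median minus 3 SD, with a reading above zero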;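 note: signal is the median channel fluorescence of bead-bound GFP antibody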). As to conditions: Protein G beads, DSG3-Fc, scFv-GFP binding, at 10 µM, stronger effect = lower value.
A short description of assay [13]: Nile Red efflux blockade in pump-expressing yeast – validation compound set, multiplex, phenotypic, pilot screen (AID 588506).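 Note: Nile Red retained in cells so higher fluorescence means more efflux inhibition; 0 = negative control wells and 1 = enniatin B 25 µM full block.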 As to conditions: S. cerevisiae pump-expressing triplex, Nile Red efflux flow cytometry; at 10 µM; stronger effect = higher value; the pumps come from Candida albicans.
For assay [14], the target named is ATP-binding cassette sub-family B member 6 (Homo sapiens) (UniProt Q9NP58). As to the kind of experiment: blockers of ABCB6-driven porphyrin uptake – K562-ABCB6 cells, flow cytometry, validation set, pilot screen (AID 588550;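 active = inhibition above the screen-wide mean plus 3 SD, about 51%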;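 note: 0% = DMSO wells and 100% = benzethonium chloride 70 µM positive control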). As to conditions: K562-ABCB6 porphyrin accumulation, 1 h, at 10 µM, stronger effect = higher value.
ATP-binding cassette sub-family B member 6 (Homo sapiens), sequence (Q9NP58 whole entry, looked up): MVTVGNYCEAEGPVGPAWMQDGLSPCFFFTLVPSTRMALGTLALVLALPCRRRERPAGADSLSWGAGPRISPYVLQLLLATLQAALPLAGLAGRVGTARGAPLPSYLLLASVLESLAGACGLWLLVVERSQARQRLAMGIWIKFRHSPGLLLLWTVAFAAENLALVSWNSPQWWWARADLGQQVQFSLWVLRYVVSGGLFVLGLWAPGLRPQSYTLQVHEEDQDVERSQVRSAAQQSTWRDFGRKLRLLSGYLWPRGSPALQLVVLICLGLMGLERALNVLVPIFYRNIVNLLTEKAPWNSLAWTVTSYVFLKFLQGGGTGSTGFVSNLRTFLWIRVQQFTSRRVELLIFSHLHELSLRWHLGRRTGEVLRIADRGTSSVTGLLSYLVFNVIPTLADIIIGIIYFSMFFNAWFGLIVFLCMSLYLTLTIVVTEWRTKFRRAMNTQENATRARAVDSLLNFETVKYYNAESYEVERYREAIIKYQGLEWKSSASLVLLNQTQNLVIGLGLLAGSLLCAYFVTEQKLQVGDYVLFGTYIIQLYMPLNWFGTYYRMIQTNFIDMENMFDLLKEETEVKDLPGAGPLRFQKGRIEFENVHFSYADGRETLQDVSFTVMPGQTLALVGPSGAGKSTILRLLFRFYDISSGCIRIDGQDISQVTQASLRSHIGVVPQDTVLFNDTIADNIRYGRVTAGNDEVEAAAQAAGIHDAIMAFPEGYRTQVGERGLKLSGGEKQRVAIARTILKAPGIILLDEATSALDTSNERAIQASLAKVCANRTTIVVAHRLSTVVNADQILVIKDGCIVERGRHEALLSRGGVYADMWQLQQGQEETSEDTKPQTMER
Assay [15] can be described thus: AML differentiation inducers, ER-HoxA9 marrow cells – cell-based, GFP/MAC1 double positive, flow cytometry, validation set, primary screen (AID 588685;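 active = differentiation response of at least 50%, scaled between solvent and reference control, from cells with both markers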;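 note: compound exposure lasts four days before antibody staining and flow analysis; 0% = DMSO wells and 100% = 5 µM fulvestrant positive control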). As to conditions: stronger effect = higher value, normalized: vehicle 0, fulvestrant 100.
The nature of assay [16]: yeast AGP1-GFP level changes, GLN3 branch – cell-based, multiplex flow cytometry, S. cerevisiae, primary screen (AID 1887;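 active = GFP signal above the screen-wide mean plus 3 SD, that is over about 124.5% of the solvent control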;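 note: AGP1-GFP fusion strain of S. cerevisiae within a five-strain barcoded multiplex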). Particulars: 3 h, at 10 µM, stronger effect = higher value.

Beta-2 adrenergic receptor (Homo sapiens), sequence (P07550 whole entry, looked up): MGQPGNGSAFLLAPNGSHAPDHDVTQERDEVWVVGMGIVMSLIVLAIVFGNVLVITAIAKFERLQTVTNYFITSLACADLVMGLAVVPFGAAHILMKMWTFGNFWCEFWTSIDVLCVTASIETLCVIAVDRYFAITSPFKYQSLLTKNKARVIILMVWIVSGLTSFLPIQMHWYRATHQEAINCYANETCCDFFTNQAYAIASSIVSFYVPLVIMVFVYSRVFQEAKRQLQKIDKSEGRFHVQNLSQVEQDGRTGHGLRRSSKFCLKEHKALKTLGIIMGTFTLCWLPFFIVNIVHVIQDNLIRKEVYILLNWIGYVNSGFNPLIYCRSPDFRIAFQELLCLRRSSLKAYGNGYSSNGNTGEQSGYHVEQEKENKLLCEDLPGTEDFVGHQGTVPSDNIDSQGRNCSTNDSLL

As usually defined, the inhibition is the drop in the measured response relative to a control, in per cent. In the case of `COc1ccc(NC(=O)C2C(=O)N(CCO)C3(C)CC2c2ccccc2O3)cc1` (stereo not given), in assay [1], the percent of DMSO control GFP is 99.6% (inactive). The GFP response vs DMSO is 106% (inactive) in assay [2] and 79.8% (inactive) in [4]. Besides, the percent response of DMSO control in [3] is 104% (inactive). Further, the double positive events in [5] worked out at 70.2%. Further, in assay [5], the vesicle binding response was 158% (inactive). Moreover, the inhibition in [6] is 5.49% (inactive); in [10], 6.58% (inactive); in assay [14] it was 13% (inactive). Also, the superoxide response (% of plate) in [7] was 96.6% (inactive). Besides, the aptamer binding inhibition in assay [8] was 3% (inactive). The response in [9] is -2.11% (inactive); in assay [11] it was -0.98% (inactive). In addition, the binding (% of control) in assay [12] is 107% (inactive). In assay [13], the efflux inhibition (fraction of control) is -0.46 (inactive). Besides, in assay [15], the differentiation response was 5.73% (inactive).
For `Nc1c2c(nc3ccccc13)CCCC2`, the percent of DMSO control GFP in assay [1] is 89.5% (inactive). Also, the GFP response vs DMSO was 112% (inactive) in assay [2] and 69.9% (inactive) in assay [4]. In addition, in assay [3], the percent response of DMSO control was 99.2% (inactive). The compound further gave a double positive events in assay [5] of 68.9%. In addition, in [5], the vesicle binding response is 258% (inactive). Also, the inhibition in assay [6] was 1.61% (inactive); in assay [10], 3.69% (inactive); in assay [14], 11% (inactive). The superoxide response (% of plate) in assay [7] was 105% (inactive). In addition, the aptamer binding inhibition in [8] is 2% (inactive). The values for the response in assay [9] and in assay [11] were -14.3% (inactive) and 7.21% (inactive), respectively. In assay [12], the binding (% of control) was 104% (inactive). For the same compound, the efflux inhibition (fraction of control) in [13] is 0.05 (inactive). Further, the differentiation response in assay [15] is -5.73% (inactive).
As for `COc1ccc(NC(=O)C2CSC3c4ccccc4C(=O)N23)cc1` (stereo not given), in [1], the percent of DMSO control GFP was 101% (inactive). Further, the GFP response vs DMSO in assay [2] was 104% (inactive); in assay [4] it was 105% (inactive). Further, the percent response of DMSO control in assay [3] was 96.5% (inactive). In addition, the GFP response, % of DMSO in [16] is 98.8% (inactive). Moreover, the double positive events in [5] came out at 77.8%. Moreover, the inhibition in assay [6] was 0.25% (inactive); in assay [10], -0.6% (inactive); in assay [14], -2% (inactive). For the same compound, in [7], the superoxide response (% of plate) was 99.1% (inactive). Also, the aptamer binding inhibition in assay [8] was 0% (inactive). The results for the response in assay [9] and in assay [11] were 7.07% (inactive) and 4.39% (inactive), respectively. Moreover, in assay [12], the binding (% of control) is 98.7% (inactive). Further, the efflux inhibition (fraction of control) in assay [13] was -0.1 (inactive). Further, the differentiation response in [15] was -0.18% (inactive).
Take `CCCCOc1ccc(OCCCN2CCOCC2)cc1`: the percent of DMSO control GFP in [1] was 86.5% (inactive). For the same compound, the GFP response vs DMSO is 136% (inactive) in [2] and 86.9% (inactive) in assay [4]. Also, the percent response of DMSO control in assay [3] was 104% (inactive). Besides, the GFP response, % of DMSO in [16] is 95.9% (inactive). In addition, the double positive events in assay [5] was found to be 56%. The inhibition was 11.3% (inactive) in assay [6], -2.38% (inactive) in assay [10] and 11% (inactive) in assay [14]. The superoxide response (% of plate) in [7] is 112% (inactive). In addition, the aptamer binding inhibition in assay [8] was 3% (inactive). Also, the results for the response in assay [9] and in assay [11] were -8.98% (inactive) and 1.62% (inactive), respectively. Besides, the binding (% of control) in assay [12] was 106% (inactive). For the same compound, the efflux inhibition (fraction of control) in assay [13] is -0.06 (inactive). The differentiation response in [15] was 4.91% (inactive).
On to `CCOc1ccc(C(=O)Nc2ccc(N3CCN(C(C)=O)CC3)cc2)cc1[N+](=O)[O-]`, for which the percent of DMSO control GFP in [1] is 93% (inactive). The figures for the GFP response vs DMSO in assay [2] and in [4] were 106% (inactive) and 78.7% (inactive), respectively. In [3], the percent response of DMSO control is 115% (inactive). Besides, the double positive events in assay [5] amounted to 68.5%. The vesicle binding response in assay [5] is 210% (inactive). For the same compound, the inhibition is 3.55% (inactive) in assay [6], -0.46% (inactive) in assay [10] and 11% (inactive) in assay [14]. Besides, the superoxide response (% of plate) in assay [7] was 100% (inactive). For the same compound, the aptamer binding inhibition in [8] was 3% (inactive). In addition, the response in assay [9] is -6.75% (inactive); in assay [11], 0.55% (inactive). Also, the binding (% of control) in assay [12] was 99.4% (inactive). Besides, in [13], the efflux inhibition (fraction of control) is 0.27 (inactive). Moreover, the differentiation response in assay [15] is -1.64% (inactive).
